Data: PubChem BioAssay

Test: small-molecule microarray binders of probe aEGFR, primary screen, biochemical, biotinylated probe, 635/667 nm fluorescence (AID 1097);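 further: probe is a biotinylated anti-EGFR antibody binding compounds printed on slides; score combines fluorescence near 667 nm and signal to noise of each spot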
Conditions: higher = more signal

Row | SMILES | composite z-score
1 | COCCOC(=O)N1C(=O)[C@@]2(c3cc(C#CCCO)ccc31)[C@H](C(=O)N1CCN(c3ncccn3)CC1)[C@H]1C(=O)O[C@H](c3ccccc3)[C@H](c3ccccc3)N1[C@@H]2c1ccc(OCCO)cc1 | 0.0193
2 | COC(=O)[C@H](Cc1ccccc1)N1CC(C)(OC)O[C@@H](Cc2ccccc2)[C@H]1/C=C/C1CC1 (stereo partly drawn) | -0.15
3 | CCOC(=O)C1=CCC(c2ccncc2)N(S(=O)(=O)c2ccc(C)cc2)C1 (stereo not drawn) | 0.0642
4 | COC(=O)[C@@]1(Cc2ccc(F)cc2)[C@H]2c3cc(C(=O)N4CCCC4)n(Cc4ccc(C(F)(F)F)nc4)c3C[C@H]2CN1C(=O)c1ccccc1 | 0.188
5 | COCCOC(=O)N1C(=O)[C@@]2(c3cc(C#CCNC(N)=O)ccc31)[C@H](c1ccccc1OCCO)N1[C@H](c3ccccc3)[C@H](c3ccccc3)OC(=O)[C@H]1[C@@H]2C(=O)N1CCCCCCC1 | -0.0121
6 | CCCCC(=C=CC[C@@H](O)c1ccccc1OCCO)C[C@@H](O)c1ccccn1 | -0.0238
7 | O=C(NCC(F)(F)F)[C@@H]1c2ccccc2C(=O)N(Cc2cc(C(F)(F)F)cc(C(F)(F)F)c2)[C@H]1c1ccc(CO)cc1 | -0.219
8 | CC(CO)N1C(=O)[C@@H]2[C@H]3C(=O)OCC=C[C@H]3OC23C=CCN(c2ccc4ccccc4c2)C(=O)[C@@H]13 (stereo partly drawn) | -0.301
